# TAR Tat displ: HIV-1 TAR-Tat binding disruption. HIV-1 TAR RNA, Tat peptide displacement FRET; hits give high values. z-score (no concentration beside the values). 100,000 tested, 0.6% active; active means z-score of 3 or more in at least 2 runs
# CDC25B-CDK2 inh: human CDC25B-CDK2/CyclinA binding inhibition; HTRF CDC25B-CDK2/CyclinA binding, anti-His/anti-Flag; hits give high values; z-score (no concentration beside the values); 94,000 tested, 0.72% active; in the data active means z-score above about 3.2
# A number is an active result; . = inactive; / = not tested or not shown. This is a sample that favours compounds with a hit; in the whole collection about 0.93% have one here.
SMILES,TAR Tat displ,CDC25B-CDK2 inh
Cc1nn(-c2nc3ccccc3[nH]2)c2c1C(c1cc(F)cc(F)c1)CC(=O)N2 (stereo not given),.,/
O=C(c1ccco1)N(c1cc2sc(=O)oc2c2ccccc12)S(=O)(=O)c1ccccc1,.,19.1
CCCC1=NN(c2ccc(Cl)cc2)C(=O)C1,.,6.23
CCOC(=O)c1cc(S(=O)(=O)NC(CC)c2cccs2)cn1C (stereo not given),.,.
C=CCNc1ncnc2c1cnn2-c1cccc(Cl)c1,.,/
Cc1ccc(CNS(=O)(=O)c2ccc(CCN3C(=O)c4cccnc4C3=O)cc2)o1,.,/
CC1CCN(c2cc(NCCCN(C)C)c3c4c(onc24)-c2ccccc2C3=O)CC1,16,.
CC(=O)Oc1ccc(OC(C)=O)c2c1C(=O)c1ccccc1C2=O,/,17
COc1ccc(CNc2ccc3c(c2)ncn3C)cc1OC,.,.
Cc1ccc(/C=C/c2nn3c(-c4ccco4)nnc3s2)cc1,.,.
N#Cc1c(NC(=O)C2CC(=O)OC23CCCCC3)sc2c1CCCCC2 (stereo not given),.,.
CCN(CC)S(=O)(=O)c1ccc2c(c1)nnn2C1CCN(C(=O)NCCC(C)C)CC1,.,/
CCc1ccc(NC(=O)CSc2nc(-c3ccc4c(c3)OCO4)nc3cc(=O)[nH]n23)cc1,.,/
Cc1csc2nc(CN(C)c3ccccc3)cc(=O)n12,4.55,/
CN1CCc2nc3sc(C(=O)Nc4cccc(Cl)c4)c(N)c3cc2C1,.,.
COc1ccc(-c2cnn3c(N)c(C#N)cnc23)cc1OC,.,.
Cc1cc(C)nc(Nc2nc(-c3ccc(O)c(O)c3)cs2)n1,29,.
Clc1ccc(-c2nnc3ccc(SCc4ccccn4)nn23)cc1,/,.
CC(C)=CC[C@@H](O)C1=CC(=O)c2c(O)ccc(O)c2C1=O,34.2,/
O=C(N/N=C/c1ccc(S(=O)(=O)c2ccc(Cl)cc2)cc1)c1cscn1,/,.
Cc1cc2c(cc3c(=O)n(CCCC(=O)NCc4ccccn4)nc(C)n32)o1,.,.
NC(=O)C1CCN(C(=O)CCc2nc3sc4c(c3c(=O)[nH]2)CCCCC4)CC1,19.4,/
O=C(Nc1cccc2cccnc12)C(=O)Nc1cccc2cccnc12,/,.
COc1ccccc1/C=C/c1nc(C#N)c(N2CCNCC2)o1,.,9.59
CCCOC(=O)c1cc(O)c(O)c(O)c1,26.1,/
SMILES,TAR Tat displ,CDC25B-CDK2 inh
COC(=O)c1cc2c(cc1NC(=O)Cn1ncc3c1-c1ccccc1OC3)OCO2,.,.
CC1CCC(N2C(=O)c3cc4sccc4n3CC2(C)C(=O)NC2CCCC2)CC1 (stereo not given),.,.
Clc1cccc(-c2nnc3sc(-c4ccco4)nn23)c1,.,.
COC(=O)c1c(SCC(=O)Nc2ccc(F)c(F)c2)[nH]c2ccc(Cl)cc2c1=O,.,/
O=C1c2ccccc2-c2onc3c(N4CCOCC4)cc(Nc4ccc(F)cc4)c1c23,.,12.7
Cc1nc(-c2ccc(Cl)cc2)sc1CCNS(C)(=O)=O,.,/
CCCN(CCC)C(=O)Nc1cn(CC(C)C)c(=O)c2ccccc12,.,/
O=c1c2cc3c(cc2nc2sc(Nc4cccc(Cl)c4)nn12)OCO3,.,.
COC(=O)c1c(SCC(=O)Nc2ccc(F)cc2)[nH]c2ccc(Cl)cc2c1=O,16,/
Clc1ccc(OCCn2c(/C=C/c3ccco3)nc3ccccc32)cc1,.,.
CCc1cc2c(cc3c(=O)n(CC(=O)NC4CCCc5ccccc54)nc(CC)n32)s1 (stereo not given),.,.
CCCN1CCc2nc(N3CCOCC3)ncc2C1,.,/
COc1ccc(-c2c3c(=O)n(C)c(=O)n(C)c3c3n2-c2ccccc2NC3c2cc(O)ccc2O)cc1 (stereo not given),21,.
Cc1sc2c(c1C)CSC(C(=O)NCCN1CCCC1)=C2,6.3,/
COc1ccc(Nc2cc(N3CCOCC3)c3noc4c3c2C(=O)c2ccccc2-4)cc1,.,.
COc1cccc(CNc2nc3ccccc3c3nc(-c4cccnc4)nn23)c1,/,.
Cc1cc2c(cc3c(SCC(=O)Nc4ccccc4F)nncn32)o1,.,/
Cn1cccc1Cc1nnc(SCC(=O)Nc2ccc(F)cc2)n1-c1ccccc1,.,.
COc1ccc(C2CC(=O)N3CN(c4ccc(F)cc4)CSC3=C2C#N)c(OC)c1 (stereo not given),.,4.41
Cc1cc2nc(NC3=NCN(CCN4CCOCC4)CN3)nc(C)c2cc1C,/,11
CC(C)Cn1cc(NC(=O)N(Cc2ccccc2)C(C)C)c2ccccc2c1=O,6.6,/
COc1ccc(NC(=O)Nc2nnc(COc3ccccc3F)s2)cc1,.,4.65
CN(C)CCCNc1cc(N2CCCCC2)c2noc3c2c1C(=O)c1ccccc1-3,.,.
CC1CN(c2ccccc2)c2nc3c(c(=O)n(CCN4CCOCC4)c(=O)n3C)n2C1 (stereo not given),/,.
Cc1cc(C)c(S(=O)(=O)Nc2cc3c(cc2C)n(C)c(=O)n3C)c(C)c1,.,/
SMILES,TAR Tat displ,CDC25B-CDK2 inh
Cc1nc(-c2ccccc2)sc1C(=O)Nc1sc(C)c(C)c1C#N,.,.
N[C@@H](Cc1cnc[nH]1)C(=O)O,/,.
CCOC(=O)c1c(N)sc(SSc2sc(N)c(C(=O)OCC)c2C)c1C,/,4.41
CC(=O)Nc1cccc(OCc2cc(=O)n3oc(C)cc3n2)c1,8.06,.
O=C1CC(CSc2nccc(-c3cccnc3)n2)=NN1c1ccc(Cl)cc1,/,.
CSc1ccc(C2CC(=O)N3CN(c4cccc(C)c4)CSC3=C2C#N)cc1 (stereo not given),.,8.47
COC(=O)[C@@]1(C)CC[C@]2(C)CC[C@]3(C)C(=CCC4[C@@]5(C)CCC(O)C(C)(C)C5CC[C@]43C)C2C1 (stereo not given in full),/,5.2
Cc1nc2c(c(C)c1CCC(=O)N1CCN(C3CCCCC3)CC1)c(=O)n(C)c(=O)n2C,.,.
Cc1ccc(CNC(=O)C2=Cc3sc(C)c(C)c3CS2)cc1,.,/
CCOc1ccc(OCC)c(NS(=O)(=O)c2c(C(=O)N3CCCC3)c(C)n(C)c2C)c1,.,/
O=C(O)CN(CCN(CC(=O)O)Cc1ccccc1O)Cc1ccccc1O,.,/
CC(=O)Oc1cc2c(C(=O)NCC3CCCO3)c(C)oc2c2ccccc12 (stereo not given),.,.
O=C(CSc1ccsc1[N+](=O)[O-])Nc1cccc(F)c1,5.2,.
Cc1c2c(=O)n(-c3ccccc3)[nH]c2cc(=O)n1Cc1cccnc1,.,.
CC1c2cccn2CCN1C(=O)Nc1ccc2c(c1)OCCO2 (stereo not given),.,/
Cc1ccc(S(=O)(=O)Nc2ccc(O)c3cccnc23)cc1,.,8.3
CC12CCC(C(=O)N(c3ccc(S(N)(=O)=O)cc3)C1=O)C2(C)C (stereo not given),/,.
CC1CCC(NC(=O)C2(C)Cn3c(cc4sccc43)C(=O)N2CCCN2CC(C)CC(C)C2)CC1 (stereo not given),.,.
Cc1cc(C)cc(OCc2cc(=O)n3oc(C)cc3n2)c1,.,.
O=C(NC1CCSC1=O)c1cccc(C(=O)NC2CCSC2=O)c1 (stereo not given),26.1,.
CC(C)CNc1cc(N2CCN(C(=O)c3ccco3)CC2)c2noc3c2c1C(=O)c1ccccc1-3,.,.
C(=C\c1ccc2c(c1)OCO2)/C1=NN(c2ccccc2)C(c2ccc3c(c2)OCO3)C1 (stereo not given),.,15.6
Cc1ccc(C)c(NC(=O)c2cnc3sccn3c2=O)c1,.,.
O=C(CCCn1c(=S)[nH]c2cc3c(cc2c1=O)OCO3)NCC1CCCO1 (stereo not given),/,.
CC(=O)NCCNC(=O)CCc1nc2sc3c(c2c(=O)[nH]1)CCCCC3,5.98,/
CSc1ccc(-c2nc3nc[nH]n3c2Nc2c(C)cccc2C)cc1,.,.

# Assay outcomes as filed in PubChem BioAssay.
